Consider five molecules from PubChem BioAssay.

The source made the active and inactive calls. Unless noted, the rule behind the calls is not given here.

Assay [1] in a line: compounds binding Alexa647 anti-His antibody – biochemical, small-molecule microarray, 635 nm fluorescence, artefact control for SMM control protein annotation, primary screen (AID 1128).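 Note: score merges feature fluorescence with signal-to-noise for each printed compound spot.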 The note with it: higher = more signal.
The subject of assay [2] is Human papillomavirus type 1a E7 protein (residues 1-88). In words: HPV1a E7 small-molecule binders, primary screen, biochemical, small-molecule microarray, residues 1-88, 635 nm (AID 1129). The note with it: small-molecule microarray binding, fluorescence 635 nm; higher = more signal.
Assay [3] addresses Focal adhesion kinase 1 (Homo sapiens) (UniProt Q05397). In words: PTK2 protein binding on printed compound slides – biochemical, small-molecule microarray, 635/667 nm fluorescence, BSA, DTT, primary screen (AID 1130).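 Note: composite of spot emission at 667 nm and signal to noise over triplicate slides.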 The note with it: 635 nm fluorescence, higher = more signal.
Assay [4] concerns Fibrinogen (Alexa647-labelled). As to the kind of experiment: Alexa647-fibrinogen binding to printed small molecules – biochemical, small-molecule microarray, 635/667 nm fluorescence, artefact control for SMM control-protein annotation, profiling panel (AID 1131).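 Note: z-score merges 667 nm fluorescence with per-spot signal-to-noise over triplicate slides.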 The note with it: fibrinogen-A647 binding fluorescence, higher = more signal.
The target of assay [5] is Follistatin (Homo sapiens) (UniProt P19883). In words: FST protein binding to printed compounds – biochemical, small-molecule microarray, 635/667 nm fluorescence, primary screen (AID 1132). The note with it: 635 nm fluorescence, higher = more signal.
Sequence of Follistatin (Homo sapiens) (P19883 whole entry, looked up): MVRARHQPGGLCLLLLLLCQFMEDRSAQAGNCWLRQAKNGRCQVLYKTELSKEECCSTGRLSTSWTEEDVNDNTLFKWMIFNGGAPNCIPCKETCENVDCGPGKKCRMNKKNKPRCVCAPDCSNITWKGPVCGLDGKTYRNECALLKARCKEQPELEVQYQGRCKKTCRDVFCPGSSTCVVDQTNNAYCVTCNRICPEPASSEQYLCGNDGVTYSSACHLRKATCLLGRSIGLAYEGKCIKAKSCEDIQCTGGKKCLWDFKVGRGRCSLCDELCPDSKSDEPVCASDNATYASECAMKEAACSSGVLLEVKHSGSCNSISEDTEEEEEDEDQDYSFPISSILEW
In assay [6] the target is Fibroblast growth factor 2 (Homo sapiens) (UniProt P09038). In words: basic fibroblast growth factor binding to printed compounds – biochemical, small-molecule microarray, 635/667 nm fluorescence, primary screen (AID 1133). The note with it: FGF2, fluorescence 635/667, higher = more signal.
Sequence of Fibroblast growth factor 2 (Homo sapiens) (P09038 whole entry, looked up): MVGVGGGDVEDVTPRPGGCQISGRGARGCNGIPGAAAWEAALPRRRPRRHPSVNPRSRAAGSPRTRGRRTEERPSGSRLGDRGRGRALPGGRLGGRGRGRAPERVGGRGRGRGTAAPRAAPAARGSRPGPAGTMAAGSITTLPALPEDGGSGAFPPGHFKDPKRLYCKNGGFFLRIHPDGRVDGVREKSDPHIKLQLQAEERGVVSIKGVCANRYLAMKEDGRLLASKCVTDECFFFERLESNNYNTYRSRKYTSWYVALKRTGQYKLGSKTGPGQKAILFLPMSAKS
The nature of assay [7]: JC-1 mitochondrial potential readout, lung cancer cells – cell-based, A549, JC-1 fluorescence, basal, 24 h, 100 nL, profiling panel (AID 1138).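 Note: A549 lung adenocarcinoma cells under basal conditions with no added stimulus; test concentration not given here.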 The note with it: higher = more signal.
In a further assay the test system is Lefty1. In words: Lefty1 protein binding to printed compounds – biochemical, small-molecule microarray, 635/667 nm fluorescence, primary screen (AID 1139). The note with it: fluorescence 635/667, higher = more signal.
The subject of assay [8] is wheat germ agglutinin (Triticum aestivum), Alexa647-labelled. In words: Alexa647-WGA lectin binding to printed small molecules – biochemical, small-molecule microarray, 635/667 nm fluorescence, artefact control for SMM control-protein annotation, profiling panel (AID 1140).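 Note: score merges 667 nm feature emission with signal to noise over triplicate slides.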 The note with it: WGA-A647 binding, 635 nm fluorescence, higher = more signal.
Assay [9] deals with Luciferin 4-monooxygenase (Photinus pyralis) (UniProt P08659). In words: inhibition of purified Photinus pyralis luciferase – biochemical, luminescence, purified enzyme, 2006 set, primary screen (AID 1141).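 Note: cell-free assay with purified firefly luciferase at 100 ng per well in PBS; test concentration not given here.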 The note with it: purified firefly luciferase, SteadyGlo luminescence, 30 min; higher = more signal, called active from +8 up or from −8 down.
Sequence of Luciferin 4-monooxygenase (Photinus pyralis) (P08659 whole entry, looked up): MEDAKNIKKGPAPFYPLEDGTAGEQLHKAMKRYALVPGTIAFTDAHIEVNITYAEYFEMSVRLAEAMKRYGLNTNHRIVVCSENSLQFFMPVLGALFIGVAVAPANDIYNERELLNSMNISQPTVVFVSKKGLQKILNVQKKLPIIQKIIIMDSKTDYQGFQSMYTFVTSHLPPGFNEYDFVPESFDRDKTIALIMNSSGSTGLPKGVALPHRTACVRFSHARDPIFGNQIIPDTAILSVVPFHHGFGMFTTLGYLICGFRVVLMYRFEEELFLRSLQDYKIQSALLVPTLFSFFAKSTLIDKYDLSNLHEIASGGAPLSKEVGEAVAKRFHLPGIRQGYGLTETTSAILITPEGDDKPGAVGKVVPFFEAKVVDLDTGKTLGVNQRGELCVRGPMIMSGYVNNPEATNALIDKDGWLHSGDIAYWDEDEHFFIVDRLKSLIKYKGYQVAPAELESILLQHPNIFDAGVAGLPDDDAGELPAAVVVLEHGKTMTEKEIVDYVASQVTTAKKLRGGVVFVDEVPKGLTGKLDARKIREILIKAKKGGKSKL
Assay [10] concerns Wnt5a (protein binding on small-molecule microarray). In words: small molecules binding Wnt5a protein – biophysical, small-molecule microarray, 635/667 nm fluorescence, primary screen (AID 1142).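 Note: fluorescence read at 667 nm with signal to noise per printed feature.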 The note with it: 635 nm fluorescence, higher = more signal.
Assay [11] in a line: ATP-based viability of Huh7 replicon cells – cell-based, CellTiter-Glo luminescence, basal, 48 h, cytotoxicity control for HCV replication inhibitor project, primary screen (AID 1143).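 Note: Huh7 hepatoma cells carrying a hepatitis C replication reporter with no stimulus; test concentration not given here.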 The note with it: higher = more signal, called active from +8 up or from −8 down. For orientation: Replicon systems follow genome replication, usually without infectious particles.
A short description of assay [12]: Pseudomonas biofilm growth suppression – PAO1 strain, BacTiter-Glo luminescence, LB-PBS, primary screen (AID 1144). The note with it: P. aeruginosa PAO1 biofilm, 12 h, higher = more signal.
Assay [13] can be described thus: basal CRE-LacZ reporter activity in PC12 – cell-based, unstimulated, primary screen (AID 1145). The note with it: no forskolin, luminescence, 4.5 h, higher = more signal, called active from +8 up or from −8 down.
Assay [14] is described as follows: forskolin-driven CRE-LacZ activity in PC12 – cell-based, CRE-LacZ reporter, forskolin-stimulated, primary screen (AID 1146).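 Note: PC12 cells with 6xCRE LacZ reporter stimulated by forskolin 10 µM; beta-galactosidase reporter signal reflecting CREB driven transcription.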 The note with it: luminescence, 4.5 h, higher = more signal, called active from +8 up or from −8 down.
Assay [15] deals with Streptavidin (Streptomyces avidinii) (UniProt P22629). In words: compounds binding control protein streptavidin – biophysical, small-molecule microarray, 635/667 nm fluorescence, artefact control for SMM compound annotation, primary screen (AID 1147).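 Note: signal reflects streptavidin binding to arrayed compounds as a control protein.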 The note with it: higher = more signal.
Sequence of Streptavidin (Streptomyces avidinii) (P22629 whole entry, looked up): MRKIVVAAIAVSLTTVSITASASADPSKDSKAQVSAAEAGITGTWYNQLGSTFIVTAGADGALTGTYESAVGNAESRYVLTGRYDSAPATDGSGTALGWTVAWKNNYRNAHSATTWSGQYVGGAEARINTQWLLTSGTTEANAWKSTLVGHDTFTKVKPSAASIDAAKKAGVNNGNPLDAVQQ
The nature of assay [16]: probe aInhba binding on compound microarray – biochemical, small-molecule microarray, 635/667 nm fluorescence, primary screen (AID 1148).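 Note: score merges 667nm spot fluorescence with signal-to-noise for antibody binding to printed compounds.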 The note with it: higher = more signal.
In assay [17] the target is Torsin-1A (Homo sapiens) (UniProt O14656). In words: TOR1A wild-type binding on microarray – cell lysate, small-molecule microarray, lysate, 635/667 nm, primary screen (AID 1149). The note with it: COS7 hTOR1A-WT lysate, 635 nm fluorescence, higher = more signal.
Sequence of Torsin-1A (Homo sapiens) (O14656 whole entry, looked up): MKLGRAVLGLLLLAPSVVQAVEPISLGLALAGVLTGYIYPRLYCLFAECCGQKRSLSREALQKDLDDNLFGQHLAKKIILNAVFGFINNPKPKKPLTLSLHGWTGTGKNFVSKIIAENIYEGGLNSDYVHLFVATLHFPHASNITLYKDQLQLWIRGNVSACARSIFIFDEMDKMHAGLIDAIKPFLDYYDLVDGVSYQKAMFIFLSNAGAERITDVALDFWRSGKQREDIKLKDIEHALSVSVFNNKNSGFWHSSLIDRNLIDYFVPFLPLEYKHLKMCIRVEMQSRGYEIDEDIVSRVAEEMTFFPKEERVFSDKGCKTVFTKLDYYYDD
The target is the same in assay [18]. In words: torsin A mutant lysate binding on microarrays – cell lysate, small-molecule microarray, COS7 lysate, 635/667 nm fluorescence, primary screen (AID 1150).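 Note: score pools 667 nm emission and signal to noise measuring lysate protein binding.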 The note with it: COS7 hTOR1A mutant lysate, 635 nm fluorescence, higher = more signal.
Assay [19] deals with Sonic hedgehog protein (Shh). As to the kind of experiment: Sonic hedgehog microarray binding compounds – biochemical, small-molecule microarray, 635/667 nm fluorescence, primary screen (AID 1151).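 Note: Shh protein binding to compounds spotted on small-molecule microarray slides; score combines spot fluorescence intensity with signal-to-noise across triplicate slides.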 The note with it: 635 nm fluorescence, higher = more signal.

Sequence of Focal adhesion kinase 1 (Homo sapiens) (Q05397 whole entry, looked up): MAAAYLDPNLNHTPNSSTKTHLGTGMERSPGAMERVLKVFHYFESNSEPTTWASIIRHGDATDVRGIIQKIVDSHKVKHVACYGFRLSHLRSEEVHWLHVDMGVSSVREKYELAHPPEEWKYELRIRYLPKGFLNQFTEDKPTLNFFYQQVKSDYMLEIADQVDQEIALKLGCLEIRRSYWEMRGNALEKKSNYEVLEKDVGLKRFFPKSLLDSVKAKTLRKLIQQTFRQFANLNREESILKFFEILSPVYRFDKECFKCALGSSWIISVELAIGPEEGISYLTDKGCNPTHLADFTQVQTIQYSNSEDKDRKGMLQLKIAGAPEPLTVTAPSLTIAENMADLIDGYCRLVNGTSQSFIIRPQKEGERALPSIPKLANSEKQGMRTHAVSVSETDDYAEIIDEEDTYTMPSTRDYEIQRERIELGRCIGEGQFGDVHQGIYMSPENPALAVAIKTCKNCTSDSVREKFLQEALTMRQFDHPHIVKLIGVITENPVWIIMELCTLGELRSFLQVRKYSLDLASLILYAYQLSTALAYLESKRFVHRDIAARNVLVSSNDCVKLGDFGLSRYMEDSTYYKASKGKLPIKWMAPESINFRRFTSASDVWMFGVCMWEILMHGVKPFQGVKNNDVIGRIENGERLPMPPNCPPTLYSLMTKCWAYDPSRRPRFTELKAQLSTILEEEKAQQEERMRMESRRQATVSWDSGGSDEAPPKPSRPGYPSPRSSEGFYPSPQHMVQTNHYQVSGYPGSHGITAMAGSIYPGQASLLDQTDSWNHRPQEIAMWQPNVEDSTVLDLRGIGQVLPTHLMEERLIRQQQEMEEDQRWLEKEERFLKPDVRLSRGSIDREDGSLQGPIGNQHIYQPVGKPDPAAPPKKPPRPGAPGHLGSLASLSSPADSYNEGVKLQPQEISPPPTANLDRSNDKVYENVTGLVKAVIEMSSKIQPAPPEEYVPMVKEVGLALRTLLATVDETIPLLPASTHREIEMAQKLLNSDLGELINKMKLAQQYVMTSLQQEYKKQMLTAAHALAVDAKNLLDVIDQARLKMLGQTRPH

Turning to `O=C1N[C@@H](Cc2ccccc2)C(=O)N2[C@@H]1C[C@@H](C(=O)O)[C@H]2c1ccc(O)cc1`, the composite z-score in assay [1] was 2.01; in assay [2], -0.219; in assay [3], -0.11; in assay [4], 0.68; in assay [5] it was 1.35; in assay [6], 1.26. The composite z-score in the assay on Lefty1 came to 1.58; in assay [8], 0.828; in [10] it was 0.391; in [15], 0.0885; in assay [16], 0.25; in the assay with Torsin-1A (Homo sapiens) [17] it was 0.574. Besides, the composite z-score with Torsin-1A (Homo sapiens) [18] came out at 0.533; in assay [19], 2.02. In addition, the z-score in assay [7] was 0.0945; in assay [9] it was -1.43 (inactive); in assay [11] it was -0.477 (inactive); in [12] it was 0.106 (inactive); in [13], 0.692 (inactive); in assay [14], -0.789 (inactive).

As to `COC(=O)C(CC#Cc1ccc2c(c1)[C@]1(C(=O)N2)[C@H](C(=O)Nc2nc3ccccc3s2)[C@H]2C(=O)O[C@H](c3ccccc3)[C@H](c3ccccc3)N2[C@@H]1c1ccc(OCCO)cc1)C(=O)OC`, the composite z-score in assay [1] is 1.94; in assay [2] it was 1.1; in assay [3], 0.539; in assay [4], 0.978; in assay [5], 1.45; in assay [6], 1.39. Besides, the composite z-score with Lefty1 was 1.27; in [8] it was 1.07; in [10], 1.07; in [15], 1.25; in assay [16], 0.146; in the assay with Torsin-1A (Homo sapiens) [17] it was 1.65. Besides, the composite z-score in the assay with Torsin-1A (Homo sapiens) [18] was found to be 0.541; in [19], 1.53. The z-score is -1.94 in [7]; -4.66 (inactive) in [9]; -2.48 (inactive) in assay [11]; -1.7 (inactive) in [12]; 0.415 (inactive) in assay [13]; -0.856 (inactive) in [14].

`O=C(CS)NCCCCCNC(=O)[C@@H]1C[C@@H]2C(=O)N[C@@H](Cc3ccccc3)C(=O)N2[C@@H]1c1cccc(OCCO)c1`: the composite z-score in assay [1] came out at 0.768; in assay [2], 1.24; in assay [3], 0.334; in assay [4] it was 0.284; in [5], 1.39; in assay [6], 1.6. Moreover, the composite z-score was 0.4 with Lefty1; 0.288 in assay [8]; 0.409 in assay [10]; -0.0307 in assay [15]; -0.787 in [16]; 0.7 with Torsin-1A (Homo sapiens) [17]. For the same molecule, the composite z-score in the assay with Torsin-1A (Homo sapiens) [18] was found to be 1.31; in assay [19] it was 1.49. For the same molecule, the z-score in assay [7] was 0.296; in [9], -1.97 (inactive); in assay [11], -0.497 (inactive); in [12], -0.042 (inactive); in assay [13], 0.7 (inactive); in assay [14], 0.432 (inactive).

Consider `[N-]=[N+]=NCc1ccccc1C[C@@]1(C(=O)N2CCCCC2)N=C(c2ccc(OCCCO)cc2)O[C@@H]1c1ccccc1CN=[N+]=[N-]`, for which the composite z-score was -0.174 in assay [1]; 1.18 in assay [2]; 0.457 in [3]; 1.02 in [4]; 0.913 in assay [5]; 0.74 in assay [6]. Besides, the composite z-score was -0.611 with Lefty1; 1.28 in assay [8]; 0.599 in assay [10]; 0.721 in assay [15]; 0.153 in assay [16]; 0.362 with Torsin-1A (Homo sapiens) [17]. Further, the composite z-score was -0.0699 with Torsin-1A (Homo sapiens) [18] and -0.306 in assay [19]. The z-score in assay [7] was 0.342; in [9], -0.57 (inactive); in assay [11], -4.29 (inactive); in assay [12] it was 0.87 (inactive); in assay [13], -0.114 (inactive); in assay [14] it was 0.872 (inactive).

For the molecule `O=C1C2C=CC(C(O)C=Cc3ccc([N+](=O)[O-])cc3)N(Nc3ccccc3)C2C(=O)N1c1ccccc1` (stereo not given), the composite z-score in assay [1] was 0.185; in [2] it was 1.2; in assay [3], 0.0142; in assay [4], 1.02; in assay [5] it was 1.24; in assay [6] it was 0.0395. The composite z-score in the assay with Lefty1 was 0.416; in [8] it was 0.932; in assay [10], 0.264; in [15] it was 1.53; in [16] it was 0.117; with Torsin-1A (Homo sapiens) [17], -0.283. Moreover, the composite z-score with Torsin-1A (Homo sapiens) [18] turned out to be 0.0565; in assay [19], 0.0063. In addition, the z-score was -0.0492 in assay [7]; -1.65 (inactive) in assay [9]; -0.132 (inactive) in assay [11]; -0.633 (inactive) in [12]; -0.143 (inactive) in [13]; -0.148 (inactive) in assay [14].
